Laboratory results from PubChem BioAssay AID1851 (National Center for Advancing Translational Sciences (NCATS), 2009).
Several values for one entry are separate records, joined by “and”; a condition that tells them apart may be missing. Equal entries are not always repeated. Out of some 16,000 compounds screened, about 2,600 (16%) were called active. Inconclusive results (about 20%) are left out. Calls come from the whole dose curve; as a rule, active = well fitted curve in the direction sought with a large enough effect; inconclusive = small, poorly fitted or top-dose-only effect, or effect the other way; inactive = no such curve, though single readings can be large or run the other way. These entries were drawn from the full list. Where a structure was tested more than once in an assay, its records may differ in their call.

Molecular target: Cytochrome P450 2D6 (Homo sapiens) (UniProt P10635)
Test: Cytochrome panel assay with activity outcomes
Conditions: recombinant CYP, pro-luciferin dealkylation, luminescence, p450-cyp2d6; series mostly up to 57.1 µM; activity, negative = inhibition: at the top concentration
% is set by controls: 0 for no effect and ±100 for the full control effect.

Sequence of Cytochrome P450 2D6 (Homo sapiens) (P10635 whole entry, looked up): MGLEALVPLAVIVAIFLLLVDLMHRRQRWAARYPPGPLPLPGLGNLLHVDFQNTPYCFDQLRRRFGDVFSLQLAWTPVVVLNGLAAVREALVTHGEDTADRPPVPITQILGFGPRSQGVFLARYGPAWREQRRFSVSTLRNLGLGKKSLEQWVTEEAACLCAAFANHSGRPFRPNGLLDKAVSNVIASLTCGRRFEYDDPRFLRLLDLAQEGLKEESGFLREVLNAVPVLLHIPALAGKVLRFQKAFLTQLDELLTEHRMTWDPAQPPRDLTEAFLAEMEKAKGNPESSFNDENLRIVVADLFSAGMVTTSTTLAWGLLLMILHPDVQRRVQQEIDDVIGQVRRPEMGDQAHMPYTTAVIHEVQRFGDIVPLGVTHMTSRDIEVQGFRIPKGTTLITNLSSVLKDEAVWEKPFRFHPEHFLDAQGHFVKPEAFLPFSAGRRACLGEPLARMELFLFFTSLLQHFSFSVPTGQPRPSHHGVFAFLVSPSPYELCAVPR

Structure (SMILES) | activity, negative = inhibition | AC50
COc1cccc(-c2cc(NCc3ccccc3)ncn2)c1 |  | 12.6 µM (active)
COc1ccc(S(=O)(=O)n2ccc(-c3cnc(-c4ccccc4)s3)n2)cc1 | -30% (inactive) | 
N#Cc1ccc(-c2ccc(F)cc2)nc1Oc1ccc(Cl)c(Cl)c1 | 1.51% (inactive) | 
COc1ccc(-c2cc(C(=O)Nc3cc(OC)c(OC)c(OC)c3)no2)cc1OC | -1.21% (inactive) | 
O=C(O)Cc1cc2ccccc2nc1C(=O)O | 18.6% (inactive) | 
COc1cc2c3cc1Oc1cc(ccc1O)C[C@@H]1c4c(cc(OC)c(O)c4Oc4ccc(cc4)C[C@H]3[N+](C)(C)CC2)CC[N+]1(C)C | 8.34% [at 11.4 µM] (inactive) | 
Cc1cccc(OCC(=O)N/N=C\C=C\c2ccc3c(c2)OCO3)c1C | -10.2% (inactive) | 
O=C(NCC1CCC(C(=O)O)CC1)OCc1ccccc1 (centres undefined) | -12.9% (inactive) | 
C[C@@H](C(=O)Nc1ccc2ccccc2c1)[C@@H]1C[C@@]1(C)[C@@H](NS(=O)(=O)c1ccc(-c2ccccc2)cc1)c1ccccc1 | 3.73% (inactive) | 
COC(=O)c1ccc(NC(=O)C2CCCCC2C(=O)O)cc1 (centres undefined) | -39% (inactive) | 
COC(=O)[C@H](C)NC(=O)[C@@H](C)CO | -0.424% [at 11.4 µM] (inactive) | 
COc1ccc2nc(SCC(=O)Nc3ccc4c(c3)OCCO4)[nH]c2c1 | -22.4% (inactive) | 
CN(C)Cc1ccccc1-c1cncnc1NCc1cccs1 |  | 12.6 µM (active)
Cc1ccccc1NC(=O)c1cccc2nc3ccccc3nc12 | -15.8% (inactive) | 
Cc1cnc(CNc2ncnc3ccc(-c4ccc5c(c4)OCO5)cc23)cn1 |  | 12.6 µM (active)
Cn1cccc1C(=O)N1CCC2(CCCN(c3ccccc3)C2)CC1 | -4.1% (inactive) | 
N#Cc1cccc(NC(=O)N2CCC3(CC2)CCN(C(=O)c2ccco2)CC3)c1 | -12.3% (inactive) | 
CCOc1ccc(-c2c(=O)n(OCc3ccccn3)c3ccccc3[n+]2[O-])cc1 |  | inactive
CCC(=O)N(C)/C=C1\Sc2ccccc2C1=O | -4.29% (inactive) | 
CS(=O)(=O)N(Cc1cc2ccccc2[nH]c1=O)C1CCCCC1 | -8.47% (inactive) | 
Cc1ccc(C2/C(=C(/O)c3ccc(Cl)cc3)C(=O)C(=O)N2CC2CCCO2)o1 (centres undefined) | -29.8% (inactive) | 
CCNCc1cc(OCC)c(OCC(=O)NCCc2ccccc2)cc1Cl |  | 12.6 µM (active)
CCOC(=O)N1CCN(S(=O)(=O)Cc2ccccc2)CC1 | -6.68% (inactive) | 

Structure (SMILES) | activity, negative = inhibition | AC50
CCC/C=C(\CCC)C(NS(=O)(=O)c1ccc(C(F)(F)F)cc1)c1ccc(-c2ccccc2)cc1 (centres undefined) | 1.52% (inactive) | 
O=C(Nc1ccccc1)c1cc(-n2cnnc2)ccc1Cl | -7.55% (inactive) | 
CCNc1ncc2nc(-c3ccccc3)c(=O)n(Cc3ccc(F)cc3)c2n1 | -1.91% (inactive) | 
Cn1cccc1C(=O)N1CCC2(CCN(C(=O)Nc3cccc(F)c3)CC2)CC1 | -2.09% (inactive) | 
N[C@H](C(=O)O)c1ccc(O)c(C(=O)O)c1 | -6.21% (inactive) | 
COc1ccccc1CN1CC2(CCN(C(=O)c3cnccn3)CC2)C1 | 10.3% (inactive) | 
COc1ccc(C(=O)NNC(=O)Cc2ccc(-c3ccccc3)cc2)cc1OC | -6.09% (inactive) | 
CCCCCCCCCCCCCCC[C@@H](O)[C@@H](N)CO |  | 7.94 µM (active)
CCOC(=O)CCN1C(=O)[C@H]2[C@H]3[C@H](O)[C@H](O)C/C(=N/OC/C=C(\C)CCC=C(C)C)[C@H]3CC[C@@H]2C1=O | 1.08% [at 11.4 µM] (inactive) | 
CCCC[C@@H]1C[C@H]1C(NC(=O)c1cccs1)c1ccc(C(F)(F)F)cc1 (some centres undefined) | 3.39% (inactive) | 
CCCCNC(=O)NC1C(NC(=O)NCCCC)N(C)C(=O)N1C (centres undefined) | -4.61% (inactive) | 
COCCn1c(=O)c(-c2ccc(OC)cc2)nc2cnc(N3CCNCC3)nc21 | -8.27% (inactive) | 
COc1ccc(N2CCN(CCNC(=O)C3CCN(S(=O)(=O)c4cccs4)CC3)CC2)cc1 |  | inactive
CSc1nc(-c2ccc(C)cc2)nc(C(Cl)Cl)n1 | -0.974% (inactive) | 
C[C@@H](C(=O)NCc1cccc2ccccc12)[C@H]1C[C@]1(C)[C@H](NC(=O)OCc1ccccc1)c1ccccc1 | -9.78% (inactive) | 
COC(=O)[C@@]1(Cc2ccc(F)cc2)[C@H]2c3cc(C(=O)N4CCCC4)n(CCc4ccc(O)c(O)c4)c3C[C@H]2CN1C(=O)c1ccccc1 |  | 12.6 µM (active)
OCCCSCCO | -3.94% [at 11.4 µM] (inactive) | 
Cc1noc(C)c1COc1cccc(C(=O)OCC(=O)N2CC(=O)Nc3ccccc32)c1 | 0.688% (inactive) | 
CN(C)C(=O)c1ccc(-c2ccc3ncnc(N(C)C)c3c2)cc1 | -8.04% (inactive) | 
Cc1ccc(/C=N\Nc2nc3ccc(Cl)cc3[nH]2)o1 |  | 3.55 µM (active)
O=[N+]([O-])c1ccccc1/C=N/n1c(COc2ccccc2)n[nH]c1=S | -29.2% (inactive) | 
Cc1nc2cnc(N3CCN(C)CC3)nc2n(CCc2ccccc2)c1=O |  | 2.51 µM (active)
C[C@@H](Cc1cccc(C(F)(F)F)c1)NCCOC(=O)c1ccccc1 |  | 0.0158 µM (active)

Structure (SMILES) | activity, negative = inhibition | AC50
CN1CCCC2(CCN(C(=O)c3cccn3C)CC2)C1 | 1.2% (inactive) | 
CC(=O)c1ccc(N2CCC(c3cc(-c4ccc(Cl)cc4Cl)n[nH]3)CC2)c([N+](=O)[O-])c1 | -14.1% (inactive) | 
Cn1cc(-c2nc3cnc(Oc4ccccc4)nc3n(CCC#N)c2=O)c2ccccc21 | 2.05% (inactive) | 
CCC/C=C(\CCC)C(NS(=O)(=O)c1ccc(Cl)cc1)c1ccc(C(=O)OC)cc1 (centres undefined) | -8.65% (inactive) | 
COC(=O)C1(C)C=C2C(=C(c3ccccc3)C(=O)C2C)CN1 (centres undefined) | -6.51% (inactive) | 
COc1ccc(C(=O)Nc2ccc(Cl)cn2)cc1Cl |  | 3.55 µM (active)
COc1ccccc1-c1ccc2ncnc(NCc3cccnc3)c2c1 |  | 7.94 µM (active)
CCOC(=O)c1cc2sc(C)cc2n1CC(=O)N1CCN(C(=O)c2ccco2)CC1 | -14.6% (inactive) | 
c1ccc(CSc2nnc([C@@H]3CCCN3)o2)cc1 | -29.5% (inactive) | 
Cn1ncc2c(NCCc3ccccc3)nc(Cl)nc21 |  | 0.126 µM (active)
CC(NC(=O)Cn1cnc([N+](=O)[O-])n1)c1ccccc1 (centres undefined) | 11% (inactive) | 
Cn1cccc1C(=O)N1CCC2(CCN(Cc3nccs3)CC2)CC1 | -10% (inactive) | 
O=C(CN1CCN(Cc2ccccc2)CC1)c1ccc(Br)cc1 |  | 1.41 µM (active)
Cc1cc2nc(SCCOC(=O)Nc3ccc(Cl)cc3)nc(C)c2cc1C |  | 8.91 µM (active)
O=C(NCc1cccnc1)c1sc2cc(Cl)ccc2c1Cl | -81.1% (inactive) | 
Cn1c(=O)cnc2cnc(Nc3ccccc3)nc21 | -14.9% (inactive) | 
COC(=O)[C@H]1C[C@@H]1[C@H](NC(=O)c1cccnc1)c1ccccc1 | -3.67% (inactive) | 
N#Cc1ccc(CN2CC[C@@]3(CCCN(C(=O)c4cc(C(F)(F)F)cc(C(F)(F)F)c4)C3)C2)cc1 | -5.62% (inactive) | 
O=C(Oc1ccccc1[N+](=O)[O-])c1cccnc1 | -12.6% (inactive) | 
CC(=O)Nc1ccc(OC[C@@H](O)CNC(C)C)cc1 |  | inactive and 3.16 µM (active)
Brc1ccc2cccnc2c1 | 22% (inactive) | 
O=C(CC(=O)N/N=C\c1c(Cl)cccc1Cl)NCc1ccccc1 | -29.6% (inactive) | 
Nc1nonc1-c1nc2ccccc2n1Cc1ccc(F)cc1Cl | 0.412% (inactive) | 
